# Source: PubChem BioAssay (Tox21)
# Results filed as inconclusive are left out. A call without a number means that no potency is given here. A number with no mark means an inactive call. Active and inactive are the calls of the source. Unless noted, calls follow the shape of the dose curve; as a rule, active = well fitted curve in the direction sought with a large enough effect in the repeat runs; inconclusive = weak or mixed curves; inactive = no such curve, though single readings can be large; an effect the other way counts as inactive or inconclusive.
# Key:
# [1] = qHTS assay to identify aromatase inhibitors - cell viability counter screen (AID 743084);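 also: cells stimulated with testosterone during compound exposure; nearly all actives have a fitted effect of over 55% in size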
# [2] = biological target: Aryl hydrocarbon receptor (Homo sapiens) (UniProt P35869); assay: qHTS assay to identify small molecule that activate the aryl hydrocarbon receptor (AhR) signaling pathway (AID 743085); also: nearly all actives have a fitted effect of over 15% in size; also: potency is read from the fitted curve at half-maximal effect;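 as to activation: HG2L7.5c1 human HepG2 liver cells with stably integrated DRE-driven firefly reporter; series mostly up to about 70 µM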
# In short: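 AhR agonist activity is inferred from enhanced light output of a DRE-controlled firefly luciferase reporter in HepG2 cells, measured with ONE-Glo following 24 h treatment at 37C.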
# [3] = qHTS assay to identify small molecule that activate the aryl hydrocarbon receptor (AhR) signaling pathway - cell viability counter screen (AID 743086); also: nearly all actives have a fitted effect of over 45% in size; also: potency is read from the fitted curve at half-maximal effect
# In short: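 HepG2-AhR-luc (HG2L7.5c1) cells, 4000/well, treated 24 h at 37 C with compound; viability measured as CellTiter-Fluor fluorescence after 30 min in the same wells as the luciferase read.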
# [4] = biological target: Peroxisome proliferator-activated receptor gamma (Homo sapiens) (UniProt P37231); assay: qHTS assay to identify small molecule agonists of the peroxisome proliferator-activated receptor gamma (PPARg) signaling pathway (AID 743094; active = well fitted activation curve with a large enough effect in the signal ratio in the repeat runs, not every such curve was filed as active; the % refers to the signal ratio)
# In short: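 Beta-lactamase FRET fluorescence was the read-out after a 1 h room-temperature substrate step, following 17 h compound treatment at 37C of HEK293H cells expressing a UAS-driven bla reporter responsive to PPARg.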
# [5] = biological target: Peroxisome proliferator-activated receptor gamma (Homo sapiens) (UniProt P37231); assay: qHTS assay to identify small molecule antagonists of the peroxisome proliferator-activated receptor gamma (PPARg) signaling pathway (AID 743191; calls by dose curve; also: series mostly up to about 63 µM; nearly all actives have a fitted effect of over 30% in size)
# In short: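 GeneBLAzer PPARg UAS-bla HEK293H cells, 5 h post-plating, exposed to compounds 17 h at 37C. LiveBLAzer B/G FRET substrate added for 1 h at room temperature; beta-lactamase reporter read by fluorescence intensity.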
# [6] = qHTS assay to identify small molecule antagonists of the peroxisome proliferator-activated receptor gamma (PPARg) signaling pathway - cell viability counter screen (AID 743194); details: Potency: co-treated with 50 nM rosiglitazone; also: nearly all actives have a fitted effect of over 55% in size
# In short: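 Cytotoxicity counter screen in PPARg-bla HEK293H cells, same wells as reporter assay. Compounds plus 50 nM rosiglitazone (final) for 17 h at 37 C, then viability read by CellTiter-Glo luminescence.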
# [7] = qHTS assay for small molecule agonists of the antioxidant response element (ARE) signaling pathway (AID 743202; active = well fitted activation curve with a large enough effect in the signal ratio in the repeat runs, not every such curve was filed as active; the % refers to the signal ratio; also: potency is read from the fitted curve at half-maximal effect)
# In short: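 ARE-bla HepG2 cells (beta-lactamase reporter under the antioxidant response element), plated 5 hours, then exposed to compounds 16 hours at 37 C. LiveBLAzer B/G FRET substrate added for 2 hours at room temperature; fluorescence intensity read.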
# [8] = qHTS assay for small molecule activators of the heat shock response signaling pathway - cell viability counter screen (AID 743209); also: nearly all actives have a fitted effect of over 50% in size; also: potency is read from the fitted curve at half-maximal effect
# In short: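 Luminescence from CellTiter-Glo, added after the beta-lactamase FRET read, gave the viability signal. Cells were HSE-bla HeLa treated with DMSO-dissolved compounds for 5 h at 37 C following overnight plating.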
# [9] = qHTS assay for small molecule activators of the heat shock response signaling pathway (AID 743210; active = well fitted activation curve with a large enough effect in the signal ratio in the repeat runs, with a control signal flat, not every such curve was filed as active; the % refers to the signal ratio; also: series mostly up to about 63 µM)
# In short: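 HSE-bla HeLa cells (beta-lactamase reporter under heat shock response elements), plated overnight, then exposed to compounds 5 h at 37 C; LiveBLAzer B/G FRET substrate added, 2.5 h at room temperature, fluorescence intensity read.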
# [10] = qHTS assay to identify small molecule agonists of the peroxisome proliferator-activated receptor delta (PPARd) signaling pathway - cell viability counter screen (AID 743211); also: nearly all actives have a fitted effect of over 55% in size
# In short: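 qHTS cell viability: PPARd-bla HEK293H; 17 h cpd, 37C; CellTiter-Glo, luminescence at 30 min RT.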
# [11] = biological target: Peroxisome proliferator-activated receptor delta (Homo sapiens) (UniProt Q03181); assay: qHTS assay to identify small molecule agonists of the peroxisome proliferator-activated receptor delta (PPARd) signaling pathway (AID 743212; calls by dose curve)
# In short: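 GeneBLAzer UAS-bla HEK293H cells carrying a PPARδ construct were exposed to compounds at 37 °C. Beta-lactamase activity was read by FRET fluorescence after 2 h at room temperature with LiveBLAzer B/G substrate.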
# [12] = qHTS assay to identify small molecule antagonists of the peroxisome proliferator-activated receptor delta (PPARd) signaling pathway - cell viability counter screen (AID 743213); also: nearly all actives have a fitted effect of over 50% in size
# In short: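 HEK293H PPARd UAS-bla cells, 5 h pre-incubation, compound + L165041 300 nM final, 17 h 37 C; B/G FRET substrate 2 h RT; then CellTiter-Glo 30 min RT, luminescence.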
# [13] = biological target: Peroxisome proliferator-activated receptor delta (Homo sapiens) (UniProt Q03181); assay: qHTS assay to identify small molecule antagonists of the peroxisome proliferator-activated receptor delta (PPARd) signaling pathway (AID 743215; active = well fitted inhibition curve with a large enough effect in the signal ratio in the repeat runs, not every such curve was filed as active; the % refers to the signal ratio;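 also: cells stimulated with agonist L165041 at 300 nM final during compound exposure; series mostly up to about 62 µM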)
# In short: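 Read-out is beta-lactamase FRET fluorescence, measured 2 h after substrate addition at room temperature. Beforehand, UAS-bla HEK293H cells carrying the PPARd reporter were exposed to compounds with L165041 at 300 nM final for 17 h at 37 C.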
# [14] = biological target: Vitamin D3 receptor (Homo sapiens) (UniProt P11473); assay: qHTS assay to identify small molecule agonists of the vitamin D receptor (VDR) signaling pathway (AID 743222; calls by dose curve)
# In short: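 VDR-bla cells, 2,000/well; 4 h preincubation 37C; cpd (DMSO) 16 h; LiveBLAzer B/G substrate 2 h RT; fluorescence intensity read.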
# [15] = qHTS assay for small molecule agonists of the antioxidant response element (ARE) signaling pathway - cell viability counter screen (AID 743203; calls by dose curve; also: nearly all actives have a fitted effect of over 55% in size)
# In short: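 HepG2 cells carrying ARE-driven beta-lactamase; 2,000 cells/well; 5 hrs plating; compound pinned from DMSO; 16 hrs 37C/5% CO2; CellTiter-Glo added; 30 min RT; luminescence.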
# [16] = biological target: Bile acid receptor (Homo sapiens) (UniProt Q96RI1); assay: qHTS assay to identify small molecule antagonists of the farnesoid-X-receptor (FXR) signaling pathway (AID 743217; active = well fitted inhibition curve with a large enough effect in the signal ratio in the repeat runs, not every such curve was filed as active; the % refers to the signal ratio)
# In short: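 HEK 293T FXR-UAS-bla, 5000 cells/well; compound + CDCA 50 uM final; 16 h, 37 °C; B/G FRET substrate 2 h RT; fluorescence.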
# [17] = qHTS assay to identify small molecule agonists of the farnesoid-X-receptor (FXR) signaling pathway - cell viability counter screen (AID 743218); also: nearly all actives have a fitted effect of over 45% in size
# In short: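 HEK 293T FXR-bla cells; 5 h pre-incubation, 16 h compound exposure at 37 C; LiveBLAzer substrate 2 h RT, then CellTiter-Glo 30 min RT, luminescence.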
# [18] = biological target: Bile acid receptor (Homo sapiens) (UniProt Q96RI1); assay: qHTS assay to identify small molecule agonists of the farnesoid-X-receptor (FXR) signaling pathway (AID 743220; active = well fitted activation curve with a large enough effect in the signal ratio in the repeat runs, not every such curve was filed as active; the % refers to the signal ratio)
# In short: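 Beta-lactamase reporter under UAS control in GeneBLAzer FXR HEK 293T cells (5000/well) measured with LiveBLAzer FRET substrate after 2 h at room temperature. Compound exposure lasted 16 h at 37C.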
# [19] = qHTS assay to identify small molecule antagonists of the farnesoid-X-receptor (FXR) signaling pathway - cell viability counter screen (AID 743221; active = well fitted cell-killing curve with a large enough effect in the repeat runs, not every such curve was filed as active; also: nearly all actives have a fitted effect of over 50% in size)
# In short: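 After a 5 h settling period, FXR-bla HEK 293T cells receive compound and chenodeoxycholic acid (50 uM final) and incubate 16 h at 37 C; CellTiter-Glo luminescence, read after 30 min at room temperature, reports cell viability.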
# [20] = biological target: Vitamin D3 receptor (Homo sapiens) (UniProt P11473); assay: qHTS assay to identify small molecule antagonists of the vitamin D receptor (VDR) signaling pathway (AID 743223; active = well fitted inhibition curve with a large enough effect in the signal ratio in the repeat runs, not every such curve was filed as active; the % refers to the signal ratio)
# In short: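 Reporter line VDR-bla; stimulus 1alpha,25-(OH)2 vitamin D3, 3 nM final; compound co-addition, 16 h 37C/5% CO2; LiveBLAzer B/G substrate 2 h RT; fluorescence intensity.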
# Chain of Aryl hydrocarbon receptor (Homo sapiens) (P35869 whole entry, looked up): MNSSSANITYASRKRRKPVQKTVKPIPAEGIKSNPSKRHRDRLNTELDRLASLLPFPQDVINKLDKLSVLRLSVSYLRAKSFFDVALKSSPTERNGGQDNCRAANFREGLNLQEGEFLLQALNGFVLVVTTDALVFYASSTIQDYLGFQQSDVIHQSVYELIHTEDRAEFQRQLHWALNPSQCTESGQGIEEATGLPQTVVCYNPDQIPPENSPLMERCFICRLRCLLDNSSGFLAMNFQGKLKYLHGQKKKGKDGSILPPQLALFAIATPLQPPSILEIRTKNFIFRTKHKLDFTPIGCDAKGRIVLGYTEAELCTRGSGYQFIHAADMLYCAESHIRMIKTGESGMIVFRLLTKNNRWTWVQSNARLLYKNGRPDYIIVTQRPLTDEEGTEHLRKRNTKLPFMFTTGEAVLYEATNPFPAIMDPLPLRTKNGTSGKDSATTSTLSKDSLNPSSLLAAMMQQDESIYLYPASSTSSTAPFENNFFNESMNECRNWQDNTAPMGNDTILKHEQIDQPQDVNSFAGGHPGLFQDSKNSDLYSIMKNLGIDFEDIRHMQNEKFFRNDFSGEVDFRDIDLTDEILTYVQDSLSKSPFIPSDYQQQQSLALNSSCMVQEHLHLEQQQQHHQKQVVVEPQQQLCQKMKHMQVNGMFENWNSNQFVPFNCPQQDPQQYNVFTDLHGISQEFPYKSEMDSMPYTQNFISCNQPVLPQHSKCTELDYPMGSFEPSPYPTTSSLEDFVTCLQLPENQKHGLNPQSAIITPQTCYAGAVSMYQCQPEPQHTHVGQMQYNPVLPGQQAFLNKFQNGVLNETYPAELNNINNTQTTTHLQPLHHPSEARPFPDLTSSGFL
# Chain of Bile acid receptor (Homo sapiens) (Q96RI1 whole entry, looked up): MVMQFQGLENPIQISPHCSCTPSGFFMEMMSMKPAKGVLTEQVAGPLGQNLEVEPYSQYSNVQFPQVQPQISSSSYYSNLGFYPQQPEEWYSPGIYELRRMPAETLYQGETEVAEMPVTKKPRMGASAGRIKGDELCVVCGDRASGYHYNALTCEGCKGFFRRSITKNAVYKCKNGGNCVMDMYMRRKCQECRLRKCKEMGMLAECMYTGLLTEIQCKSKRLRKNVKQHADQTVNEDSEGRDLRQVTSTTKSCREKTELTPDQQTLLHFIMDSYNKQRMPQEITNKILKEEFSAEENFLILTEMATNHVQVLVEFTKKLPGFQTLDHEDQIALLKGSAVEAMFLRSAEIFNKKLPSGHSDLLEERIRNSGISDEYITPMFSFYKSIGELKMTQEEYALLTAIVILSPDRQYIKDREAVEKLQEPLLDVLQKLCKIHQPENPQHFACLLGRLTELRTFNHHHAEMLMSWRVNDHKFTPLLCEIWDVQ
# Chain of Vitamin D3 receptor (Homo sapiens) (P11473 whole entry, looked up): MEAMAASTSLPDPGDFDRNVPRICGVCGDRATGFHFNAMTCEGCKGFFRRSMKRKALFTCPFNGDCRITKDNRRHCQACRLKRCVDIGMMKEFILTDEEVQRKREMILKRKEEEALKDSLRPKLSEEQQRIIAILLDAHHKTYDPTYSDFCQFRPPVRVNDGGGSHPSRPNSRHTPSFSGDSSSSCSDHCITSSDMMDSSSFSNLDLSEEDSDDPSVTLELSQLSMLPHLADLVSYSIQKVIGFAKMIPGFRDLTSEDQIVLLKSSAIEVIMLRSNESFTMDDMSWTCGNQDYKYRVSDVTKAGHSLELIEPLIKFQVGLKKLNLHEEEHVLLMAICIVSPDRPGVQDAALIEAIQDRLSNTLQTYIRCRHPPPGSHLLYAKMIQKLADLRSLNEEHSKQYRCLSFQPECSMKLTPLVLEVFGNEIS
# Chain of Peroxisome proliferator-activated receptor delta (Homo sapiens) (Q03181 whole entry, looked up): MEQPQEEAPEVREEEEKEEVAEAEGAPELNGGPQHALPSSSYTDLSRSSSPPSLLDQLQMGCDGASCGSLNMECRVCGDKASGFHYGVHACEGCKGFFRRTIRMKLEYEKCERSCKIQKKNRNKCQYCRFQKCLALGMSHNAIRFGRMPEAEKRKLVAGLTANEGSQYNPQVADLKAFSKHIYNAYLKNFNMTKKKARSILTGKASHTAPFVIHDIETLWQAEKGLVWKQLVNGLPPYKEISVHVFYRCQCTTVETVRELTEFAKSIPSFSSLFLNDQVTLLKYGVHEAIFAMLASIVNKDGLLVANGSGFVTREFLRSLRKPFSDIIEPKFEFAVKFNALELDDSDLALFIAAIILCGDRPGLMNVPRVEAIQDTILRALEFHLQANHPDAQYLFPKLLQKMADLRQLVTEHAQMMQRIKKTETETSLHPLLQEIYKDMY
# Chain of Peroxisome proliferator-activated receptor gamma (Homo sapiens) (P37231 whole entry, looked up): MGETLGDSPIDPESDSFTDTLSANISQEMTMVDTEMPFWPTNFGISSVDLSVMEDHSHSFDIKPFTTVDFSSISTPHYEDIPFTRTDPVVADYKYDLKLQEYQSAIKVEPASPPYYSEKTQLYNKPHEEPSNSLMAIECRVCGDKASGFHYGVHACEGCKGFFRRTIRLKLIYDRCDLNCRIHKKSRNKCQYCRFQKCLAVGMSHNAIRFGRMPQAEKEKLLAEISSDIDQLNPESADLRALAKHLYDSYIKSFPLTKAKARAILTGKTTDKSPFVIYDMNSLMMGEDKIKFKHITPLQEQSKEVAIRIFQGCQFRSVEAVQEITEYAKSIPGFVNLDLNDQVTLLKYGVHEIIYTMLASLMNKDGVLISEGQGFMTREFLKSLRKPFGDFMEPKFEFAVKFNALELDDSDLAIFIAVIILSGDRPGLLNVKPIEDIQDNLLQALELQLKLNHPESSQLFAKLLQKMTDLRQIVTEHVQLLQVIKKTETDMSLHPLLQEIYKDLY
SMILES,Potency [1],Potency [2],Potency [3],Potency [4],Potency [5],Potency [6],Potency [7],Potency [8],outcome [9],Potency [10],outcome [11],Potency [12],Potency [13],outcome [14],Potency [15],Potency [16],Potency [17],outcome [18],Potency [19],outcome [20]
Brc1ccccc1,inactive,inactive,inactive,inactive,inactive,inactive,inactive,inactive,inactive,inactive,inactive,inactive,inactive,inactive,,,,,,
Cn1sc(Cl)cc1=O,inactive,inactive,inactive,inactive,inactive,,,inactive,,inactive,inactive,inactive,,inactive,inactive,inactive,inactive,inactive,inactive,inactive
CC1C(=O)C[C@]2(C(C)C)C[C@H]12 (some centres not stated),inactive,inactive,inactive,inactive,inactive,inactive,inactive,inactive,inactive,inactive,inactive,,inactive,inactive,inactive,inactive,inactive,inactive,inactive,inactive
CCOC(=O)COc1cc(-c2nn(C)c(OC(F)F)c2Cl)c(F)cc1Cl,inactive,19.3 µM (active),inactive,inactive,inactive,,inactive,inactive,,inactive,inactive,inactive,inactive,inactive,inactive,,,,inactive,inactive
CC(C)(OO)c1ccccc1,inactive,inactive,inactive,inactive,inactive,inactive,,49 µM (active),,inactive,inactive,inactive,,inactive,,inactive,inactive,inactive,inactive,
Clc1ccc(C(OCCN2CCCCC2)c2ccccc2)cc1 (configuration not stated),inactive,inactive,inactive,inactive,inactive,inactive,,,inactive,,,,,inactive,,,,,,
CCCN(CC1CC1)c1c([N+](=O)[O-])cc(C(F)(F)F)cc1[N+](=O)[O-],inactive,inactive,inactive,inactive,inactive,inactive,inactive,inactive,inactive,,inactive,inactive,,,inactive,inactive,inactive,inactive,,
CC(C)(CCl)C(=O)Cl,inactive,inactive,inactive,inactive,inactive,inactive,inactive,inactive,,,inactive,,inactive,,inactive,,,,inactive,inactive
[O-][Cl+]O,inactive,inactive,inactive,inactive,inactive,inactive,,inactive,inactive,inactive,inactive,inactive,inactive,inactive,inactive,,inactive,,inactive,inactive
CCCCCCCCOC(=O)c1ccc(C(=O)OCCCCCCCC)c(C(=O)OCCCCCCCC)c1,inactive,inactive,inactive,inactive,inactive,inactive,,inactive,,inactive,inactive,,,,,inactive,inactive,inactive,,
CCN(C)N=O,inactive,inactive,inactive,inactive,inactive,inactive,,inactive,inactive,inactive,inactive,inactive,,inactive,inactive,,inactive,,,inactive
Cc1ccccc1CCl,inactive,inactive,inactive,inactive,inactive,inactive,,inactive,inactive,inactive,inactive,inactive,,inactive,inactive,,inactive,,inactive,
BrCC(Br)C1CCC(Br)C(Br)C1 (configuration not stated),inactive,inactive,inactive,inactive,inactive,inactive,,inactive,inactive,inactive,,,,,inactive,,inactive,,inactive,
N#CCC#N,inactive,inactive,inactive,inactive,inactive,inactive,inactive,,,inactive,,inactive,inactive,inactive,inactive,,inactive,,,
O=S(=O)(Cl)c1ccccc1,inactive,inactive,inactive,inactive,inactive,inactive,inactive,inactive,inactive,inactive,inactive,inactive,,inactive,inactive,inactive,inactive,inactive,inactive,
CC(=O)NC1CCSC1=O (configuration not stated),inactive,inactive,inactive,inactive,inactive,,inactive,inactive,inactive,inactive,inactive,inactive,inactive,inactive,inactive,,,,,inactive
ClCC(Br)CBr (configuration not stated),inactive,inactive,inactive,inactive,inactive,inactive,inactive,inactive,inactive,inactive,,inactive,,inactive,,,inactive,,inactive,inactive
CCOc1nc(F)cc2nc(S(=O)(=O)Nc3c(Cl)cccc3Cl)nn12,inactive,inactive,inactive,,inactive,inactive,inactive,inactive,inactive,inactive,inactive,inactive,,,,inactive,inactive,inactive,inactive,
O=C1NCN(c2ccccc2)C12CCN(CCCOc1ccc(F)cc1)CC2,inactive,inactive,5.31 µM (active),inactive,,inactive,2.37 µM (active),inactive,,,inactive,,,inactive,,,,inactive,,
